SMILES strings stand for the structures. Unmarked numbers belong to inactive results.

The test in a line: S. cerevisiae RM11-1a growth modifiers, primary screen, strain RM11-1a, OD600, basal, 24 h (AID 1177).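 Further: cultures grown under basal conditions with no added stressor; test concentration not given here.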 Conditions: OD600, 24 h, higher = more signal, called active from +8 up or from −8 down.
For `C#CCN1[C@@H](Cc2ccc(O)cc2)C(=O)O[C@H](Cc2ccccc2)[C@@H]1/C=C/C1CC1`, the z-score is 0.168.
As for `CCCCCCCCCCC(O)C1C=CC2C(=O)NC(=O)C2N1Nc1ccc(Cl)cc1Cl` (centres undefined), the z-score is 1.69.
The figure for `O=C(NCc1ccccc1)[C@@H]1c2ccccc2C(=O)N(C2Cc3ccccc3C2)[C@H]1c1ccc(CO)cc1` is 0.644.
The figure for `CN(C)CCCCCCNC(=O)[C@@H]1C[C@@H]2C(=O)N3CCC[C@H]3C(=O)N2[C@@H]1c1ccc(O)cc1` is -2.55; for `N#Cc1ccc(C(O)C2C=CC3C(=O)N(c4ccccc4)C(=O)C3N2Nc2ccccc2F)cc1` (centres undefined) it is -0.402; for `COc1ccc([Si](C)(C)[C@@H]2[C@@H](CC(=O)N3Cc4ccccc4C[C@H]3CO)O[C@]3(C(=O)N(Cc4cccc(N5CCC5=O)c4)c4ccccc43)[C@H]2C)cc1` it is 1.38.
`CS(=O)(=O)CCOC(=O)C1=CC(CCCO)=CC(C2CC2)N(Cc2cc3c(cc2Br)OCO3)C=C1C(=O)OCCS(C)(=O)=O` (centres undefined): the z-score was 0.37.
As to `NC(=O)N1C(=O)C2C(C1=O)C1C=C(CCCO)C2C(C2CC2)N1Cc1cc2c(cc1Br)OCO2` (centres undefined), the z-score is -0.492.
With `O=C1OCCC=C[C@H]2OC34C=CCN(CCN5CCOCC5)C(=O)[C@H]3N(CCCCCO)C(=O)[C@@H]4C12` (some centres undefined) the figure was -0.112; with `CC(CO)N1C(=O)[C@@H]2C3C(=O)OCCC/C=C\[C@H]3OC23C=CCN(CCN2CCOCC2)C(=O)[C@@H]13` (some centres undefined), -0.137; with `CCCCCCc1nc(-c2ccc(-c3ccc(Cl)c(Cl)c3)o2)c(C)c2c1[Si](C(C)C)(C(C)C)OC2`, -0.721.
On to `CCOc1cc(C(O)C2C=CC3C(=O)N(c4ccccc4)C(=O)C3N2Nc2ccc(C(C)C)cc2)ccc1O` (centres undefined), for which the z-score is 1.68.
Take `CCOC(=O)C1=C[C@@H](C(C)C)N(S(=O)(=O)c2ccc(C)cc2)[C@H]1c1ccccc1F`: the z-score was 0.411.
As for `COc1cc2c(cc1O)C(c1cccs1)N(Cc1cccc(OC(F)(F)F)c1)CC2` (centres undefined), the z-score is -0.728.
As for `C=CCN1C(=O)[C@]2(Cc3ccccc3)N=C(c3ccc(OCCCO)cc3)O[C@@H]2c2ccccc21`, the z-score was 1.68.
With `COc1ccc([Si](C)(C)[C@@H]2[C@@H](CCn3cc(CCO)nn3)O[C@]3(C(=O)N(Cc4cccc(N5C(=O)c6cccc7cccc5c67)c4)c4ccccc43)[C@H]2C)cc1` the figure was 1.69; with `C=CCN(Cc1ccccc1)C(=O)C(c1cccs1)N(C(=O)/C=C\C(=O)O)c1ccc(CCOCCO)cc1` (centres undefined), -1.18; with `COC(=O)c1c2oc(c1C(=O)OC)C(=O)NC1(CCCCC1)c1cn(nn1)C[C@H](Cc1ccccc1)NC(=O)N[C@H](CO)CC2`, -0.0499.
The figure for `CC(=O)NCCCC[C@@H]1NC(=O)[C@H]2C[C@@H](C(=O)NCCCCCNC(=O)CS)[C@@H](c3ccc(O)cc3)N2C1=O` is 0.949; for `COCCCNC(=O)[C@@]1(CCS(=O)(=O)c2ccccc2)N=C(c2ccc(OCCCO)cc2)O[C@H]1c1ccccc1N=[N+]=[N-]` it is -0.488.
Turning to `COc1ccc(NN2C(C(O)c3ccc(N(C)C)cc3)C=CC3C(=O)N(C4CCCCC4)C(=O)C32)cc1` (centres undefined), the z-score was -0.0156.
On to `[N-]=[N+]=NCc1ccccc1[C@@H]1OC(c2ccc(OCCCO)cc2)=N[C@]1(CCS(=O)(=O)c1ccccc1)C(=O)N1CCCCC1`, for which the z-score is -0.0163.
In the case of `COC(=O)C[C@H]1O[C@@H](CCc2ccccc2)[C@@H](C)[C@@H]1[Si](C)(C)c1ccc(OC)cc1`, the z-score is 0.725.
Regarding `CN1C(=O)C2C=CC(C(O)c3ccccc3)N(N3CCCCC3)C2C1=O` (centres undefined), the z-score is -0.023.
The figure for `COC(=O)[C@@]1(Cc2ccc(OC)cc2)[C@H]2c3cc(C(=O)N4CCCC4)n(CCSCCO)c3C[C@H]2CN1C(=O)c1ccccc1` is 1.47; for `COC(=O)c1c(CC[C@@H](CO)NC(=O)NCCc2c[nH]c3ccccc23)oc(C(=O)Cc2ccccc2)c1C(=O)OC` it is -0.731; for `O[C@@H](Cc1ccccc1)[C@@H](/C=C/C1CC1)NCc1cccc(Cl)c1` it is -1.15.
With `CN1CCC(CCCO)=CC1c1cccs1` (centres undefined) the figure was -0.842; with `CO[C@H]1O[C@H](CO)[C@@H](OC(=O)Nc2ccc(Br)cc2)[C@@H]2OC(=O)[C@H](Cc3cccc(Br)c3)C/C=C/C[C@@H](Cc3cccc(Br)c3)C(=O)O[C@@H]12`, 0.459.

The record behind these values is PubChem BioAssay.
